# Reference: PubChem BioAssay (NCATS)
# Records with an inconclusive call do not appear. Unmarked numbers belong to inactive results. Calls of active or inactive are those of the source. Calls follow the shape of the dose curve; as a rule, active = well fitted inhibition curve with a large enough effect; inconclusive = small, poorly fitted or top-dose-only effect; inactive = flat fitted curve, though single readings scatter.
# Target: Phospholipid hydroperoxide glutathione peroxidase GPX4 (Homo sapiens) (UniProt P36969)
# Sequence (P36969 whole entry, looked up): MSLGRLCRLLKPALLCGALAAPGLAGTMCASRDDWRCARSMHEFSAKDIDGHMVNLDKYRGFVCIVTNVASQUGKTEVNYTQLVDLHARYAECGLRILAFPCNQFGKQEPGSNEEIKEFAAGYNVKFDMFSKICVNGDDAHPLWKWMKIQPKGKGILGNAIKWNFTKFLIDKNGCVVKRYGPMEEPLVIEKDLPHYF
# Assay: Primary qHTS Assay for Inhibitors of Recombinant Selenoprotein Glutathione Peroxidase 4 (GPX4) (AID 1845192); also: nearly all actives have a fitted effect of over 65% in size
# Settings: recombinant GPX4, GR-coupled NADPH fluorescence, 15 min; series mostly up to 27.8 µM; activity change, negative = inhibition: at the top concentration
# How it was run: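 Steps: GPX4 plus compound, 30 min RT; add GR/GSH/NADPH master mix; start with cumene hydroperoxide; read 340/450 nm fluorescence at 0 and 15 min. Finals were 200 nM GPX4, 1 mM GSH, 0.5 mM CHP, 0.5 mM NADPH, 100 nM GR.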
# % is scaled to controls: 0 for no effect and ±100 for the full control effect.
SMILES,outcome,"activity change, negative = inhibition",Potency
C/C=C1/[C@H](O[C@@H]2O[C@H](CO)[C@@H](O)[C@H](O)[C@H]2O)OC=C(C(=O)OC)[C@H]1CC(=O)OCCc1ccc(O)c(O)c1,inactive,,
COc1cc(CCCO)ccc1O[C@@H]1O[C@H](CO)[C@@H](O)[C@H](O)[C@H]1O,,0.839%,
CCC(C)C(=O)OC[C@H]1O[C@H](O[C@H]2O[C@H](CO)[C@@H](O)[C@H](O)[C@H]2O)[C@H](O)[C@@H](O)[C@@H]1O (some centres undefined),inactive,,
CCCN1CCC[C@@H](c2cccc(S(C)(=O)=O)c2)C1,,4.27% [at 50 µM],
CO[C@@H]1[C@]2(O)C(=O)N3/C=C\C(C)(C)c4[nH]c5ccccc5c4/C=C\3C(=O)N2[C@]23[C@H](CO)C(C)(C)N2c2ccccc2[C@]13O,,-25.9%,
C/C=C/C1OC2=C(C(=O)OC2(C)O)C(O)C1O (centres undefined),,-2.51% [at 50 µM],
O=C(NC/C=C/CN1CCN(c2cccc(Cl)c2Cl)CC1)c1ccc(-c2ccccn2)cc1,,-0.931% [at 50 µM],
C/C(=C\CC/C(C)=C/CC[C@]1(C)CCc2cc(O)cc(C)c2O1)CC/C=C(\C)C(=O)O,,-17.5%,
CC(=O)OC1C(CO)OC(O[C@H]2[C@H](OC(=O)[C@]34CCC(C)(C)C[C@H]3C3=CCC5[C@@]6(C)CC[C@H](O[C@@H]7O[C@H](C(=O)O)[C@@H](O)[C@H](O[C@@H]8OC[C@@H](O)[C@H](O)[C@H]8O)[C@H]7O[C@@H]7O[C@H](CO)[C@H](O)[C@H](O)[C@H]7O)[C@@](C)(C=O)C6CC[C@@]5(C)[C@]3(C)C[C@H]4O)O[C@H](C)[C@H](OC3OC(C)C(OC4OCC(O)C(O)C4O)C(O)C3O)[C@@H]2O)C(O)C1O (some centres undefined),,2.95% [at 9.73 µM],
CC(O)C/C=C/C=C/C(=O)OC1C=C2COC(=O)C2(O)C2(C)CCCC(C)(C)C12 (centres undefined),,-21.7%,
C[C@@H]1O[C@@H](O[C@H]2[C@H](O)[C@@H](O)[C@H](OC[C@H]3O[C@@H](OC(=O)[C@]45CCC(C)(C)C[C@H]4C4=CCC6[C@@]7(C)C[C@@H](O)[C@H](O)[C@@](C)(CO)C7[C@H](O)C[C@@]6(C)[C@]4(C)CC5)[C@H](O)[C@@H](O)[C@@H]3O)O[C@@H]2CO)[C@H](O)[C@H](O)[C@H]1O (some centres undefined),,-1.06% [at 15.3 µM],
C=C1CC/C=C(/C(=O)O)CCC2C1CC2(C)C (centres undefined),inactive [at 50 µM],,
CCOc1ncc(S(=O)(=O)N2CCN(CC)CC2)cc1-c1nc2c(CC)n(CCOC)nc2c(=O)[nH]1,,5.02% [at 50 µM],
O=C1C[C@@]2(C(=O)N1)C(=O)N(Cc1ccc(Br)cc1F)C(=O)c1cccn12,,-8.6% [at 50 µM],
COCC1OC(n2cnc3c(=O)[nH]cnc32)C(O)C1O (centres undefined),,-2.8% [at 50 µM],
O=C(OC[C@H]1O[C@@H](Oc2ccccc2COC(=O)C2(O)C=CCCC2O)[C@H](O)[C@@H](O)[C@@H]1O)c1ccccc1 (some centres undefined),,3.71%,
C=C1C(OC(C)=O)[C@@]23CCC4[C@](C)(C(=O)O)CCC[C@@]4(C)[C@]2(O)CC[C@H]1C3 (some centres undefined),,-19.2%,
C[C@H]1CCN2C[C@]34C[C@@]5(C(=O)Nc6c5ccc5c6OC=CC(C)(C)O5)C(C)(C)C3C[C@]12C(=O)N4C (some centres undefined),,-12.6%,
CC(CCc1ccc(O)cc1)O[C@@H]1O[C@H](CO[C@@H]2OC(CO)[C@H](O)[C@H]2O)[C@@H](O)[C@H](O)[C@H]1O (some centres undefined),inactive,,
CC1=CC(=O)C2C(C)(C)CCC[C@]2(C)[C@H]1CC[C@H](C)CC(=O)O (some centres undefined),,-0.646%,

SMILES,outcome,"activity change, negative = inhibition",Potency
O=C(OC1C=C(CO)C2C(OC3OC(CO)C(O)C(O)C3O)OC=CC12O)c1ccc(O)cc1 (centres undefined),,-5.88%,
COC(=O)C1=COC(O[C@@H]2O[C@H](CO)[C@@H](O)[C@H](O)[C@H]2O)[C@@H]2[C@@](C)(O)[C@@H](OC(=O)/C=C/c3ccccc3)C[C@]12O (some centres undefined),,-5.93%,
C/C=C(/C)C(=O)O[C@H]1C[C@]2(C)O[C@@H]2[C@@H](OC(C)=O)[C@@]2(C)CC[C@@](O)(C(C)C)[C@H]12,,-2.56%,
CC(=O)N[C@H]1[C@H](O[C@H]2CC[C@]3(C)C4CC=C5[C@@H]6CC(C)(C)CC[C@]6(C(=O)O)[C@H](O)C[C@@]5(C)[C@]4(C)CC[C@H]3C2(C)C)O[C@H](CO)[C@@H](O)[C@@H]1O (some centres undefined),,-4.96% [at 15.3 µM],
CC(CC(C)O[C@@H]1O[C@H](CO)[C@@H](O)[C@H](O)[C@H]1O)OC(=O)/C=C/c1ccc(O)cc1 (some centres undefined),inactive,,
COC(=O)C1=CO[C@@H](O[C@@H]2O[C@H](CO)[C@@H](O)[C@H](O)[C@H]2O)[C@H]2[C@@H]1[C@H](O)[C@H](O)[C@]2(C)O,,3.76%,
N#Cc1cc(-c2n[nH]c(-c3ccncc3)n2)ccn1,,,inactive
Cc1cc(CNC(=O)c2cc(C(=O)NCc3ccc(F)c(C)c3)ncn2)ccc1F,,-0.0483% [at 50 µM],
C[C@]12CCC[C@](C)(C(=O)O)C1CCC13CC(CO)C(CCC12)C3 (some centres undefined),,-12.9%,
CCCC(C(=O)O)c1c(C)nc2ccc(Cl)cc2c1-c1ccccc1 (centres undefined),,-7.92% [at 50 µM],
COc1ccc(CC(NC(C)=O)C(=O)O)cc1 (centres undefined),inactive [at 50 µM],,
C=C1CC[C@@]2(OC1)O[C@H]1CC3[C@@H]4CC=C5C[C@H](O[C@H]6OC[C@@H](O)C(O)[C@@H]6O[C@@H]6O[C@@H](C)[C@H](O)[C@@H](O[C@@H]7O[C@H](CO)[C@@H](O)[C@H](O)[C@H]7O)[C@H]6O)C[C@@H](O)[C@]5(C)C4CC[C@]3(C)[C@H]1[C@@H]2C (some centres undefined),,-6.68% [at 15.3 µM],
COCCN1CCC(C(=O)NO)(S(=O)(=O)c2ccc(Oc3ccc(OC(F)(F)F)cc3)cc2)CC1,,-7.24% [at 50 µM],
COc1cccc(OC)c1-c1ccc(C[C@H](NC(=O)c2c(Cl)cccc2Cl)C(=O)O)cc1,,-2.5% [at 50 µM],
Cc1onc(-c2c(Cl)cccc2Cl)c1CC(=O)NCc1ccc(OCC(F)(F)F)nc1,,-8.21% [at 50 µM],
COC(=O)C1=CO[C@@H](O[C@@H]2O[C@H](CO)[C@@H](O)[C@H](O)[C@H]2O)[C@@H]2C(CO)=CC[C@H]12,,2.51%,
C=C1[C@@H]2CC[C@@]3(C)[C@H](c4ccoc4)OC(=O)C[C@]13O[C@H]1CC(=O)C(C)(C)[C@H](C(O)C(=O)OC)[C@]12C (some centres undefined),,-5.6%,
CCCCC(=O)N1c2ccccc2NC2=C(C(=O)CCC2)C1c1ccccc1Cl (centres undefined),,3.86% [at 50 µM],
CCNC(=O)OC1CCN(c2nncc3cc(OC)c(OC)cc23)CC1,,-1.92% [at 50 µM],
